Data taken from PubChem BioAssay.
Unmarked numbers belong to inactive results. The rule behind the calls is not given here. Where a SMILES comes first, the peptide text is derived from it. The star is where a group is joined. Boc = CC(C)(C)OC(=O)*

These molecules were tested against Pantothenate synthetase (Mycobacterium tuberculosis (strain ATCC 25618 / H37Rv)) (UniProt P9WIL5) (assay: Recombinant Mtb pantothenate synthetase (PanC) inhibitors, coupled enzyme, confirmatory (AID 375;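 note: 0% = full reaction with vehicle and 100% = no enzyme background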)). Conditions: coupled enzyme assay; at 10 µM, hits give high values.
Sequence of Pantothenate synthetase (Mycobacterium tuberculosis (strain ATCC 25618 / H37Rv)) (P9WIL5 whole entry, looked up): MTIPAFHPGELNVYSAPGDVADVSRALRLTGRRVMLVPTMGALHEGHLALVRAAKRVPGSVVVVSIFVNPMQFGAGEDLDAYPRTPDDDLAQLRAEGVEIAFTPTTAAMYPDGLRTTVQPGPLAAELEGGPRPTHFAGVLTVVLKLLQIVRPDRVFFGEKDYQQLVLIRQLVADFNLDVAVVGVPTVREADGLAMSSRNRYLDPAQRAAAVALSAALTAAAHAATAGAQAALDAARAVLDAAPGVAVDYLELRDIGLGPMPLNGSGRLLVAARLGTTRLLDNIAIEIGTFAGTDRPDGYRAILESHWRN

Compared with `COC(=O)c1ccccc1NC(=O)C1CC(=O)N(c2ccccc2)C1` (stereo unspecified), `CCOc1ccccc1NC(=O)C1CCCN1C(=O)OCc1ccccc1` (stereo unspecified) is lower in inhibition: 4% for the first, 0% for the second.

Compared with `Cc1ccc(CCNC(=O)CC2Oc3ccc(C)cc3NC2=O)cc1` (stereo unspecified), `COc1ccc(CC(=O)Nc2ccc(-c3nnc(-c4ccc(C)cc4)o3)cc2)cc1` is higher in inhibition: 0% for the first, 4% for the second.

Compared with `Oc1ccc(C=Nc2cccc3ncccc23)c(O)c1`, `COc1ccccc1OCc1nc2ccccc2[nH]1` is lower in inhibition: 2% for the first, 0% for the second.

`CC(C)C(=O)Nc1ccc(C(=O)NCc2cccnc2)cc1` and `CCCCc1ccc(NC(=O)N[C@H](C(=O)O)C(C)CC)cc1` (stereo partly specified) are the same in inhibition: 0% for the first, 0% for the second.

First: CC(=O)c1cccc(NC(=O)CCNS(=O)(=O)c2cccc3nsnc23)c1
Second: O=S(=O)(NCCCCCNS(=O)(=O)c1ccccc1)c1ccccc1
The inhibition of the first is lower: 0% for the first, 6% for the second.

`CCOC(=O)c1sc(NC(=O)CSc2nnnn2-c2ccccc2)c(C(=O)OCC)c1C` and `O=C(CNC(=O)c1cccs1)NCCN1CCN(c2ccccc2F)CC1` are the same in inhibition: 0% for the first, 0% for the second.

`Cc1ccc(S(=O)(=O)Cn2nnnc2C(C(C)C)N2CCN(C(=O)c3ccco3)CC2)cc1` (stereo unspecified) and `Nc1nc(SCCOc2ccccc2)n[nH]1` are the same in inhibition: 0% for the first, 0% for the second.

First: CC(C)(C)OC(=O)N1CCCC1C(=O)N1CCCC1C(=O)N1CCCC1C(=O)O (stereo not drawn) (Boc-Pro-Pro-Pro-OH; configuration not given here)
Second: COc1ccc(OC)c(Nc2nc(-c3cccs3)cs2)c1
The inhibition of the first is higher: 3% for the first, 0% for the second.
